40 molecules from PubChem BioAssay (Tox21) can be followed below.

Molecules are shown by their SMILES. Results filed as inconclusive are left out. Unmarked numbers belong to inactive results. Calls of active or inactive are those of the source. Calls follow the shape of the dose curve; as a rule, active = well fitted activation curve with a large enough effect in the repeat runs; inconclusive = weak or mixed curves; inactive = no such curve, though single readings can be large or run the other way.
% is scaled to controls: 0 for no effect and ±100 for the full control effect; potency is read from the fitted curve at half-maximal effect.

Nuclear receptor subfamily 1 group I member 2 (Homo sapiens), sequence (O75469 whole entry, looked up): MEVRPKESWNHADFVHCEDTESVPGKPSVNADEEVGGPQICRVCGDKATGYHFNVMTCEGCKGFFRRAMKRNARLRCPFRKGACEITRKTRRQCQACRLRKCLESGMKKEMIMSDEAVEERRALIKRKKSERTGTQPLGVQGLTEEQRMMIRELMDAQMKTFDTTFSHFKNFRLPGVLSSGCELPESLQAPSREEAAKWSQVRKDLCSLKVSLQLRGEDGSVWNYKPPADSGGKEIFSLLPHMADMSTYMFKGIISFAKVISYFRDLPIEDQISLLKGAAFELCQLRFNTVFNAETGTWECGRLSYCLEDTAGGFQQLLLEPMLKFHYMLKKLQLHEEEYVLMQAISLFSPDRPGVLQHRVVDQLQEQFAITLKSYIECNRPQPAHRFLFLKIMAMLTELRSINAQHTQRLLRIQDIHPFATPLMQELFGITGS

The assay concerns the target Nuclear receptor subfamily 1 group I member 2 (Homo sapiens) (UniProt O75469). In words: Human pregnane X receptor (PXR) small molecule agonists, qHTS assay (AID 1346982). Also: nearly all actives have a fitted effect of over 35% in size. The settings on record: PXR-Luc HepG2, CYP3A4 luciferase reporter, 24 h; series mostly up to 92.4 µM; activation: at the top concentration. An excerpt: National Center for Advancing Translational Sciences [NCATS]
NIH Chemical Genomics Center [NCGC]
U.S. Environmental Protection Agency [EPA]
National Institutes of Environmental Health Sciences [NIEHS]
National Toxicology Program [NTP]
The human pregnane X receptor (hPXR) regulates the expression of several drug metabolizing enzymes and induction of these proteins is a major mechanism for developing drug resistance in cancer. One such key enzyme catalyzing the drug metabolism is cytochrome P450 3A4 (CYP3A4). Changes in CYP3A4 expression affect drug metabolism, thereby reducing the therapeutic efficacy and altering toxicological response to a drug and which finally causes adverse drug interaction. To screen Tox21 libraries for compounds that activate hPXR-mediated CYP3A4 gene expression, PXR-Luc HepG2 cells were used.
PXR-Luc HepG2 cells were dispensed at 2,000 per well in 5uL of assay medium containing 5% charcoal-stripped FBS into white solid bottom 1536-well plates (Corning Life Sciences, Corning, NY) using a Multidrop Combi (Thermo Scientific, Waltham, MA) dispenser. The assay plates were incubated at 37 C and 5% CO2 for 5hr, and then 23nL of compounds dissolved in DMSO and positive control were transferred using a Pintool station (Wako, San Diego, CA). The assay plates were incubated at 37C and 5% CO2 for 24hr. For luciferase read, 4uL of ONE-Glo reagent (Promega Corporation, Madison, WI) was added to each well of the assay plates using Flying Reagent Dispenser (FRD, Aurora Discovery, San Diego, CA) and incubated the assay plates at room temperature for 30min. The luminescence signal was quantified using a ViewLux plate reader (Perkin Elmer, Shelton, CT).
(In general: Quantitative high-throughput screening tests each substance at several concentrations.)
For the molecule `O=C1NC2NC(=O)NC2N1` (stereo not given), the “activation” value was 2.09%.

As for `COC(/C=C(\C)CCC=C(C)C)OC`, the “activation” value is 9.01%.

With `Cc1nc2n(c(=O)c1CCN1CCC(C(=O)c3ccc(F)cc3)CC1)CCS2`, the “activation” value is 9.67% [at 42.5 µM].

`COc1ccc(OC)c(NC(=O)CC(C)=O)c1`: the Potency is 54.5 µM (active).

As for `C=C(C)[C@@H]1CC[C@@H](C)C[C@@H]1O`, the “activation” value is -0.388%.

`CCN1CN(CC)CN(CC)C1`: the “activation” value was 6.94%.

With `CC1=CC[C@H](CC=O)C1(C)C`, the Potency was 48.6 µM (active).

For `O=S(=O)(O)CCO`, the “activation” value was 16.4%.

For `NCCc1ccn[nH]1`, the “activation” value is -13.6% [at 42.5 µM].

Consider `O=C(O)c1ccccc1C(=O)Nc1ccc(S(=O)(=O)Nc2nccs2)cc1`, for which the “activation” value was -3.71% [at 42.5 µM].

In the case of `COc1cc(C=O)ccc1OC(=O)C(C)C`, the “activation” value is 21.7%.

Turning to `NC(=O)C1(N2CCCCC2)CCN(CCCC(=O)c2ccc(F)cc2)CC1`, the “activation” value was -6.92% [at 42.5 µM].

Regarding `COCCOCCOCCOC`, the “activation” value is -19.2%.

Turning to `CCN(CCC#N)c1ccccc1`, the “activation” value was 15.1%.

For `CCOc1ccc(NC(=O)OC(C)C)cc1OCC`, the Potency was 48.6 µM (active).

For `NC(=O)NNC(N)=O`, the “activation” value is -8.07%.

For the molecule `CCOC(=O)C(=O)c1csc(NC=O)n1`, the “activation” value is -10.9% [at 42.5 µM].

Consider `FC(F)(F)/C(=N\OCC1OCCO1)c1ccc(Cl)cc1`, for which the “activation” value was 9.8%.

For the molecule `CC(C)CCCCCCOC(=O)C1CCCCC1C(=O)OCCCCCCC(C)C` (stereo not given), the “activation” value is -4.75%.

Take `CCC(=O)OCCC(C)CCC=C(C)C` (stereo not given): the “activation” value is -2.08%.

In the case of `CC1=NN(c2ccc(S(=O)(=O)O)cc2)C(=O)C1N=Nc1ccccc1` (stereo not given), the “activation” value was 0.569%.

Regarding `CC(C)C(=O)Nc1cccc(C(F)(F)F)c1`, the “activation” value was 10% [at 42.5 µM].

Regarding `Cc1ccc(S(=O)(=O)NC(=O)NC2CCCCCCC2)cc1`, the “activation” value was 7.41% [at 42.5 µM].

Regarding `Nc1nc(=O)n([C@@H]2O[C@H](CO)[C@@H](O)[C@@H]2F)cc1I`, the “activation” value was -7.9% [at 42.5 µM].

As for `CCN(Cc1cccc(S(=O)(=O)O)c1)c1ccccc1`, the “activation” value is -4.03%.

Regarding `Nc1ccc(/C=C/c2ccc(N)cc2S(=O)(=O)O)c(S(=O)(=O)O)c1`, the activation was -2.19% [at 0.349 µM].

For the molecule `CCC1COC(=O)O1` (stereo not given), the “activation” value is 14.8%.

Take `Nc1cc(C(=O)O)ccc1Cl`: the “activation” value is -6.01%.

For `C=CCOc1c(Br)cc(Br)cc1Br`, the “activation” value was 16.9%.

In the case of `COC(OC)C(C)c1ccccc1` (stereo not given), the “activation” value is -4.71%.

In the case of `O=C(O)Cc1cccc(-c2cc(CCCCCCc3ccc(O[C@H]4O[C@H](CO)[C@@H](O)[C@H](O)[C@@H]4O)c(-c4cccc(CC(=O)O)c4)c3)ccc2O[C@H]2O[C@H](CO)[C@@H](O)[C@H](O)[C@@H]2O)c1`, the activation was -9.1% [at 0.349 µM].

`CO/N=C(/C(=O)N[C@@H]1C(=O)N2C(C(=O)O)=C(Cn3nnc(C)n3)CS[C@H]12)c1csc(N)n1`: the “activation” value was -12.6% [at 42.5 µM].

In the case of `Nc1ccc(C(=O)OCC(O)CO)cc1` (stereo not given), the “activation” value was -4.02% [at 42.5 µM].

Take `CCCCCCCCCCCCCCCCCCN(C)C`: the “activation” value is -4.55% [at 42.5 µM].

`O=C(CN1CCN(Cc2ccc3c(c2)OCO3)CC1)N1c2ccccc2Sc2ccccc21`: the Potency is 11.9 µM (active).

Take `C[Si]1(C)N[Si](C)(C)N[Si](C)(C)N1`: the “activation” value is 41.3%.

Regarding `Cc1oc(=O)oc1CN1CCN(c2cc3c(cc2F)c(=O)c(C(=O)O)c2n3C(C)S2)CC1` (stereo not given), the “activation” value was -8.51% [at 42.5 µM].

Take `C=CCCCCCCCCCCC`: the activation was -8.11% [at 8.39 µM].

As for `CC(=O)OC(C)c1ccccc1` (stereo not given), the “activation” value was 6.86%.

On to `NC(=O)NC(=O)Cc1ccccc1`, for which the “activation” value is -6.18% [at 42.5 µM].
